Laboratory results taken from PubChem BioAssay (NCI).
This is part of a sample that, as a whole, favours compounds with a hit. Of some 79,000 tested, about 15% had one in any assay. Activity calls are given as the source filed them. Cut-off read from the data, not from the text of the source: active = growth inhibition above about 70%; inactive = the rest.

Columns and labels:
[1] = NCI Yeast Anticancer Drug Screen. Data for the rad52 strain (AID 147);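 note: 0% = growth of vehicle-treated control cultures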; details: S. cerevisiae rad52 mutant growth inhibition, active compounds read high
Procedure, shortened: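 Measured: yeast growth inhibition. System: strain with a defined DNA damage repair alteration. Reference: vehicle-treated control cultures.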

[2] = NCI Yeast Anticancer Drug Screen. Data for the wt1 strain (AID 149);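 note: 0% = growth of vehicle-treated wt1 cultures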; details: S. cerevisiae wt1 strain (SPY 50644) growth inhibition, active compounds read high
Procedure, shortened: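 Using yeast strain wt1, compound-induced growth inhibition was determined against vehicle-treated cultures.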

[3] = NCI Yeast Anticancer Drug Screen. Data for the rad50EPP+ strain (AID 151);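 note: 0% = growth of vehicle-treated control cultures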; details: S. cerevisiae rad50 mutant strain, active compounds read high
Procedure, shortened: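 One strain with a rad50 alteration (rad50EPP+) was compound-treated, its growth then compared to that of vehicle controls.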

[4] = NCI Yeast Anticancer Drug Screen. Data for the rad50 strain (AID 155);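 note: 0% = growth of vehicle-only cultures of the same strain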; details: S. cerevisiae rad50 strain growth inhibition, active compounds read high
Procedure, shortened: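 Relative growth inhibition (compound vs vehicle) was measured in yeast with a defined repair-gene alteration.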

[5] = NCI Yeast Anticancer Drug Screen. Data for the mec2-1 strain (AID 157); details: S. cerevisiae mec2-1 strain, active compounds read high
Procedure, shortened: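 Test agents were screened against the mec2-1 yeast strain, with defined DNA repair or cell cycle alteration. Growth was scored as inhibition against vehicle-only controls.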

[6] = NCI Yeast Anticancer Drug Screen. Data for the rad14 strain (AID 159);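 note: 0% = growth of vehicle-treated control cultures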; details: S. cerevisiae rad14 strain growth inhibition, active compounds read high
Procedure, shortened: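 Screen for anticancer potential: a yeast strain altered in DNA damage repair is grown with compound, and reduced growth is quantified against vehicle controls.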

[7] = NCI Yeast Anticancer Drug Screen. Data for the sgs1 mgt1 strain (AID 161);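 note: 0% = growth of cultures given vehicle only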; details: S. cerevisiae sgs1 mgt1 strain, active compounds read high
Procedure, shortened: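 Inhibition of yeast growth, normalised to vehicle-treated controls, is reported for a strain bearing genetic alterations in DNA damage repair.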

[8] = NCI Yeast Anticancer Drug Screen. Data for the cln2 rad14 strain (AID 165);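 note: 0% = growth equal to vehicle treated cultures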; details: S. cerevisiae cln2 rad14 strain, active compounds read high
Procedure, shortened: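 Growth of compound-exposed yeast (cln2 rad14 genotype) measured and expressed as inhibition relative to vehicle.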

[9] = NCI Yeast Anticancer Drug Screen. Data for the bub3 strain (AID 167); details: S. cerevisiae bub3 mutant strain, active compounds read high
Procedure, shortened: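 Screening used yeast with an engineered genetic alteration affecting cell cycle control. Compound-exposed cultures were compared with vehicle cultures, and reduced growth was taken as inhibition.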

[10] = NCI Yeast Anticancer Drug Screen. Data for the wt2 strain (AID 169);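 note: 0% = growth of vehicle-treated yeast cultures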; details: S. cerevisiae wt2 strain growth inhibition, active compounds read high
Procedure, shortened: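 Genetically defined yeast strains from a DNA-repair/cell-cycle panel were used. Compound-exposed yeast growth was measured, and the inhibition was calculated relative to vehicle treatment.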

[11] = NCI Yeast Anticancer Drug Screen. Data for the mlh1 strain (AID 171);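 note: 0% = growth of vehicle-treated control cultures of the same strain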; details: S. cerevisiae mlh1 strain growth inhibition, active compounds read high
Procedure, shortened: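 Here the genetically defined yeast mutant is grown with each compound, and the extent to which its growth falls below that of vehicle-exposed cells is reported.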

[12] = NCI Yeast Anticancer Drug Screen. Data for the sgs1 strain (AID 173);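 note: 0% = growth of vehicle-only control cultures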; details: S. cerevisiae sgs1 mutant, active compounds read high
Procedure, shortened: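 Relative growth inhibition, referenced to vehicle, was determined in a yeast strain with a defined alteration affecting DNA damage repair or cell cycle control after compound exposure.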

[13] = NCI Yeast Anticancer Drug Screen. Data for the mlh1 rad18 strain (AID 175); details: S. cerevisiae mlh1 rad18 strain growth inhibition, active compounds read high
Procedure, shortened: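 In this whole-cell yeast screen, a strain with altered DNA damage repair is challenged with compound, and its growth is measured against matched vehicle-treated controls.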

[14] = NCI Yeast Anticancer Drug Screen. Data for the rad18 strain (AID 177); details: S. cerevisiae rad18 mutant growth inhibition, active compounds read high
Procedure, shortened: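 Screen uses a yeast strain with a defined lesion in DNA damage repair; compound effect is read as loss of growth compared to untreated vehicle cultures.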

[15] = NCI Yeast Anticancer Drug Screen. Data for the CLN2oe strain (AID 163);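 note: 0% = growth of vehicle-only control cultures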; details: S. cerevisiae CLN2oe strain, active compounds read high
Procedure, shortened: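 Here, growth inhibition in a cell-cycle-altered yeast strain after compound exposure was quantified against vehicle control growth.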

[16] = at 5.0 µM (retest, dose inferred, filed as 0.5)
[17] = at 50.0 µM (retest, dose inferred, filed as 5.0)

Measured: growth inhibition

c1ccc(N2N=C3N(c4ccccc4)C2N3c2ccccc2)cc1
active: [1]; at 100.0 µM 93% | [2]; at 100.0 µM 93% | [4]; at 33.0 µM 70% | [4]; [17] 97% | [4]; at 50.0 µM 81% | [4]; at 100.0 µM 92% | [5]; [17] 98% | [5]; at 100.0 µM 93% | [6]; at 100.0 µM 92% | [7]; at 50.0 µM 81% | [8]; [17] 75% | [9]; at 33.0 µM 80% | [9]; [17] 81% | [9]; at 50.0 µM 82.5% | [9]; at 100.0 µM 92% | [10]; at 100.0 µM 94% | [11]; at 100.0 µM 93% | [12]; at 100.0 µM 93% | [13]; [17] 99% | [13]; at 50.0 µM 77.5% | [14]; at 100.0 µM 94%
inactive: [1]; at 1.2 µM -19% | [1]; at 3.7 µM -14% | [1]; at 11.0 µM 4% | [1]; at 33.0 µM 57% | [2]; at 1.2 µM -46% | [2]; at 3.7 µM -41% | [2]; at 11.0 µM -16% | [2]; at 33.0 µM 34% | [3]; at 1.2 µM -13% | [3]; at 3.7 µM -8% | [3]; at 11.0 µM -5% | [3]; at 33.0 µM 6% | [3]; at 100.0 µM 1% | [4]; at 1.2 µM 1% | [4]; at 3.7 µM 7% | [4]; [16] 43% | [4]; at 11.0 µM 26% | [5]; at 1.2 µM -19% | [5]; at 3.7 µM -22% | [5]; [16] 35% | [5]; at 11.0 µM 3% | [5]; at 33.0 µM 44% | [5]; at 50.0 µM 69.2% | [6]; at 1.2 µM -33% | [6]; at 3.7 µM -36% | [6]; at 11.0 µM -20% | [6]; at 33.0 µM 20% | [7]; [16] -16% | [7]; [17] 57% | [8]; [16] 28% | [8]; at 50.0 µM 59.5% | [9]; at 1.2 µM -6% | [9]; at 3.7 µM -1% | [9]; [16] 28% | [9]; at 11.0 µM 29% | [10]; at 1.2 µM -17% | [10]; at 3.7 µM -7% | [10]; at 11.0 µM 1% | [10]; at 33.0 µM 44% | [11]; at 1.2 µM -28% | [11]; at 3.7 µM -22% | [11]; at 11.0 µM -7% | [11]; at 33.0 µM 37% | [12]; at 1.2 µM 2% | [12]; at 3.7 µM -29% | [12]; at 11.0 µM 2% | [12]; at 33.0 µM 41% | [13]; [16] 38% | [14]; at 1.2 µM 12% | [14]; at 3.7 µM 10% | [14]; at 11.0 µM -3% | [14]; at 33.0 µM 60%

CCCCCCCCCCCCCCCCNC(=O)/C(=C\c1ccc(Cl)c(Cl)c1)NC(=O)c1ccccc1
inactive: [1]; at 1.2 µM 21% | [1]; at 3.7 µM 8% | [1]; at 11.0 µM 18% | [1]; at 33.0 µM 11% | [2]; at 1.2 µM -41% | [2]; at 3.7 µM -2% | [2]; at 11.0 µM -4% | [2]; at 33.0 µM -6% | [2]; at 100.0 µM 9% | [3]; at 1.2 µM 2% | [3]; at 3.7 µM 6% | [3]; at 11.0 µM 6% | [3]; at 33.0 µM 34% | [4]; at 1.2 µM -2% | [4]; at 3.7 µM 0% | [4]; [16] 14% | [4]; at 11.0 µM -2% | [4]; at 33.0 µM -4% | [4]; at 100.0 µM 49% | [5]; at 1.2 µM 11% | [5]; at 3.7 µM -5% | [5]; [16] 8% | [5]; at 11.0 µM -7% | [5]; at 33.0 µM -2% | [5]; [17] 29% | [5]; at 100.0 µM 33% | [6]; at 1.2 µM -1% | [6]; at 3.7 µM 0% | [6]; at 11.0 µM -4% | [6]; at 33.0 µM 4% | [6]; at 100.0 µM 43% | [7]; [16] -5% | [7]; [17] 13% | [7]; at 50.0 µM 55% | [15]; at 1.2 µM -11% | [15]; at 3.7 µM -7% | [15]; at 11.0 µM -6% | [15]; at 33.0 µM -13% | [15]; at 100.0 µM 52% | [9]; at 1.2 µM -3% | [9]; at 3.7 µM -4% | [9]; [16] 3% | [9]; at 11.0 µM -6% | [9]; at 33.0 µM -7% | [9]; [17] 43% | [10]; at 1.2 µM 0% | [10]; at 3.7 µM 1% | [10]; at 11.0 µM 0% | [10]; at 33.0 µM 5% | [10]; at 100.0 µM 69% | [11]; at 1.2 µM 0% | [11]; at 3.7 µM -1% | [11]; at 11.0 µM -3% | [11]; at 33.0 µM -5% | [11]; at 100.0 µM 47% | [12]; at 1.2 µM 2% | [12]; at 3.7 µM 5% | [12]; at 11.0 µM 5% | [12]; at 33.0 µM 14% | [12]; at 100.0 µM 49% | [13]; [16] 10% | [13]; [17] 31% | [14]; at 1.2 µM 7% | [14]; at 3.7 µM 7% | [14]; at 11.0 µM 26% | [14]; at 33.0 µM 24% | [14]; at 100.0 µM 67%
active: [1]; at 100.0 µM 77% | [3]; at 100.0 µM 74% | [4]; [17] 75% | [4]; at 50.0 µM 93.2% | [5]; at 50.0 µM 94.2% | [9]; at 50.0 µM 88.8% | [9]; at 100.0 µM 87% | [13]; at 50.0 µM 89.2%
